Results as given in PubChem BioAssay (NCATS).
Records with an inconclusive call do not appear. Activity calls are given as the source filed them. The call rests on the fitted dose curve; in most records, active means well fitted curve in the direction sought with a large enough effect; inconclusive means small, poorly fitted or top-dose-only effect, or another doubt; inactive means no such curve, though single readings can be large; an effect the other way counts as inactive or inconclusive.

How the values were obtained:
[1] = qHTS of pediatric cancer cell lines to identify multiple opportunities for drug repurposing: Primary screen for OHS-50 cells (AID 1347103); further: nearly all actives have a fitted effect of over 40% in size
In short: (§1)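 Cells (500-1,000/well) rested 5 h, then received compounds for 48 h; metabolically active cells were measured by CellTiter-Glo luminescence. Final concentrations spanned up to 46 µM (MIPE, 11-point) or 0.59 nM-46 µM (NPC, 8-point) in primary screens, 11-point in follow-ups.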

[2] = qHTS of pediatric cancer cell lines to identify multiple opportunities for drug repurposing: Primary screen for RD cells (AID 1347104); further: nearly all actives have a fitted effect of over 55% in size
In short: (§2)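 Plated cells (500-1,000 per well, growth media) were allowed to settle for 5 hours, treated with compound dilutions for 48 hours, then lysed with CellTiter-Glo for 15 min at room temperature before luminescence reading.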

[3] = qHTS of pediatric cancer cell lines to identify multiple opportunities for drug repurposing: Primary screen for MG 63 (6-TG R) cells (AID 1347105); further: nearly all actives have a fitted effect of over 50% in size
In short: as §2

[4] = qHTS of pediatric cancer cell lines to identify multiple opportunities for drug repurposing: Primary screen for control Hh wild type fibroblast cells (AID 1347106);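 further: series mostly up to about 46 µM; a drop in luminescence marks cytotoxicity and a rise apparent proliferation; nearly all actives have a fitted effect of over 55% in size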
In short: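 Cells (500-1,000/well) in growth media were settled 5 h at 37 degrees C, then given compounds for 48 h. Viability was read as CellTiter-Glo luminescence. Primary runs used MIPE at 11 points (0.78 nM-46 µM) and NPC at 8 points (0.59 nM-46 µM); follow-ups used 11 points.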

[5] = qHTS of pediatric cancer cell lines to identify multiple opportunities for drug repurposing: Primary screen for Rh41 cells (AID 1347108);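 further: series mostly up to about 46 µM; luminescence drop marks cytotoxic hits; nearly all actives have a fitted effect of over 70% in size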
In short: as §2

[6] = qHTS of pediatric cancer cell lines to identify multiple opportunities for drug repurposing: Confirmatory screen for NB1643 cells (AID 1347109); further: nearly all actives have a fitted effect of over 45% in size; further: potency means the concentration at half of the fitted maximal effect
In short: as §1

[7] = qHTS of pediatric cancer cell lines to identify multiple opportunities for drug repurposing: Confirmatory screen for LAN-5 cells (AID 1347113); further: nearly all actives have a fitted effect of over 65% in size; further: potency means the concentration at half of the fitted maximal effect
In short: as §1

[8] = qHTS of pediatric cancer cell lines to identify multiple opportunities for drug repurposing: Confirmatory screen for DAOY cells (AID 1347114); further: nearly all actives have a fitted effect of over 65% in size
In short: (§3)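 Viability measured as metabolically active cells via CellTiter-Glo luminescence following 48 hours of compound exposure, 11-point dilutions in confirmatory testing. 500-1,000 cells/well plated 5 hours before dosing; controls were DMSO and 2.3 µM bortezomib.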

[9] = qHTS of pediatric cancer cell lines to identify multiple opportunities for drug repurposing: Confirmatory screen for NB-EBc1 cells (AID 1347115);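 further: cells exposed to compound for 48 h before the viability read; nearly all actives have a fitted effect of over 45% in size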; further: potency means the concentration at half of the fitted maximal effect
In short: as §1

[10] = qHTS of pediatric cancer cell lines to identify multiple opportunities for drug repurposing: Confirmatory screen for SJ-GBM2 cells (AID 1347116); further: nearly all actives have a fitted effect of over 60% in size; further: potency means the concentration at half of the fitted maximal effect
In short: as §3

[11] = qHTS of pediatric cancer cell lines to identify multiple opportunities for drug repurposing: Confirmatory screen for BT-37 cells (AID 1347117); further: nearly all actives have a fitted effect of over 55% in size; further: potency means the concentration at half of the fitted maximal effect
In short: as §1

[12] = qHTS of pediatric cancer cell lines to identify multiple opportunities for drug repurposing: Confirmatory screen for MG 63 (6-TG R) cells (AID 1347119); further: nearly all actives have a fitted effect of over 55% in size; further: potency means the concentration at half of the fitted maximal effect
In short: as §1

[13] = qHTS of pediatric cancer cell lines to identify multiple opportunities for drug repurposing: Primary screen for Rh30 cells (AID 1347107); further: series mostly up to about 46 µM; nearly all actives have a fitted effect of over 75% in size
In short: as §1

[14] = qHTS of pediatric cancer cell lines to identify multiple opportunities for drug repurposing: Confirmatory screen for A673 cells (AID 1347110);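 further: cells exposed to compound for 48 h before the viability read; nearly all actives have a fitted effect of over 65% in size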; further: potency means the concentration at half of the fitted maximal effect
In short: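 Forty-eight-hour viability assay. Follow-up compounds ran at 11-point dilutions; positive control bortezomib at 2.3 uM final, neutral control DMSO.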

[15] = qHTS of pediatric cancer cell lines to identify multiple opportunities for drug repurposing: Confirmatory screen for BT-12 cells (AID 1347112); further: nearly all actives have a fitted effect of over 55% in size
In short: as §1

[16] = qHTS of pediatric cancer cell lines to identify multiple opportunities for drug repurposing: Confirmatory screen for control Hh wild type fibroblast cells (AID 1347121); further: nearly all actives have a fitted effect of over 70% in size
In short: as §1

[17] = qHTS of pediatric cancer cell lines to identify multiple opportunities for drug repurposing: Confirmatory screen for U-2 OS cells (AID 1347122); further: nearly all actives have a fitted effect of over 65% in size
In short: as §1

[18] = qHTS of pediatric cancer cell lines to identify multiple opportunities for drug repurposing: Confirmatory screen for Rh41 cells (AID 1347123);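 further: 48 h compound exposure; nearly all actives have a fitted effect of over 60% in size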
In short: as §1

[19] = qHTS of pediatric cancer cell lines to identify multiple opportunities for drug repurposing: Confirmatory screen for TC32 cells (AID 1347118); further: potency means the concentration at half of the fitted maximal effect
In short: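 Measured quantity: luminescence from CellTiter-Glo, reflecting metabolically active TC32 cells following 48 h of compound. Curves came straight from multi-point titrations, with 8 or 11 points in primary and 11 in confirmatory screening.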

[20] = qHTS of pediatric cancer cell lines to identify multiple opportunities for drug repurposing: Confirmatory screen for SK-N-MC cells (AID 1347111);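 further: potency means the concentration at half of the fitted maximal effect; cells exposed to compound for 48 h before the readout; nearly all actives have a fitted effect of over 70% in size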
In short: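 Seed 500-1,000 cells/well; rest 5 h at 37 degrees C. Pin-transfer compounds, 11-point titration. Incubate 48 h. Add CellTiter-Glo, 15 min RT, read luminescence.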

Measured: Potency

C[C@H]1C[C@H]2[C@@H]3CCC4=CC(=O)C=C[C@]4(C)[C@H]3C(=O)C[C@]2(C)[C@@]1(O)C(=O)CO
active: [6] 2.61 µM | [7] 2.93 µM | [9] 8.27 µM | [10] 4.65 µM | [11] 2.93 µM | [12] 4.65 µM
inactive: [1] | [2] | [3] | [4] | [5] | [8]

CN1CC(=O)N2[C@H](c3ccc4c(c3)OCO4)c3[nH]c4ccccc4c3C[C@@H]2C1=O
inactive: [1] | [2] | [3] | [4] | [13] | [5]

CC(C)(Oc1ccc(Cl)cc1)C(=O)OCCCOC(=O)C(C)(C)Oc1ccc(Cl)cc1
inactive: [1] | [2] | [3] | [4] | [13] | [5]

COC(=O)c1c(Cl)c(Cl)c(C(=O)OC)c(Cl)c1Cl
inactive: [1] | [2] | [3] | [4] | [13] | [5]

O=C(O)Cn1cnnn1
inactive: [1] | [2] | [3] | [4] | [13] | [5]

O=C(CCCCCCCCC#CI)Oc1ccccc1
inactive: [1] | [2] | [3] | [4] | [5]

CC(=O)OC[C@H]1O[C@@H](OC(C)=O)[C@H](OC(C)=O)[C@@H]1OC(C)=O
inactive: [1] | [2] | [3] | [4] | [5]

O=C(Oc1ccccc1)c1cccc(C(=O)Oc2ccccc2)c1
inactive: [1] | [2] | [3] | [4] | [5]

CO/N=C(/C(=O)N[C@@H]1C(=O)N2C(C(=O)OCOC(=O)C(C)(C)C)=C(C)CS[C@H]12)c1csc(N)n1
inactive: [1] | [2] | [3] | [4] | [13] | [5]

CCCCC(CC)CNC(=O)CC(C)OC(=O)CCC(=O)O (stereo not given)
active: [14] 2.61 µM
not listed: [7] | [19] | [20]
inactive: all other assays above

CCN1C(=O)c2ccccc2C1Nc1ccc(OCCN2CCCCC2)cc1 (stereo not given)
inactive: [1] | [2] | [3] | [4] | [5]

O=C(O)c1ccc(OCCN2CCCCC2)cc1
inactive: [1] | [2] | [3] | [4] | [13] | [5]

CN(C)CCN(Cc1ccsc1)c1ccccn1
not listed: [17] | [19] | [20]
inactive: all other assays above

COc1cc(NS(=O)(=O)c2ccc(N)cc2)nc(C)n1
inactive: [1] | [2] | [3] | [4] | [5]

OC[C@]1(O)OC[C@@H](O)[C@H](O)[C@@H]1O
inactive: [1] | [2] | [3] | [4] | [5]

CC1(C)S[C@@H]2[C@H](NC(=O)C(c3ccccc3)S(=O)(=O)O)C(=O)N2[C@H]1C(=O)O (stereo not given in full)
inactive: [1] | [2] | [3] | [4] | [5]

CCCCC(O)/C=C(C)/C=C/C=C/C(=O)N1CCCC1=O (stereo not given)
inactive: [1] | [2] | [3] | [4] | [5]

CCCCOC(=O)CCCCCCCCC(=O)OCCCC
inactive: [1] | [2] | [3] | [4] | [13] | [5]

CCN(CC)CC(=O)OCC(=O)[C@@]1(O)CC[C@H]2[C@@H]3CCC4=CC(=O)CC[C@]4(C)[C@H]3[C@@H](O)C[C@@]21C
active: [19] 11.7 µM
not listed: [7] | [10] | [12] | [20]
inactive: all other assays above

C[C@]12CCC(=O)C=C1CC[C@@H]1[C@@H]2[C@@H](O)C[C@@]2(C)[C@H]1CC[C@]2(O)C(=O)COC(=O)CCC(=O)O
active: [20] 18.5 µM
not listed: [9] | [19]
inactive: all other assays above

COCCc1ccccn1
inactive: [1] | [2] | [3] | [4] | [5]

COc1ccc(CCC(C)=O)cc1
inactive: [1] | [2] | [3] | [4] | [5]

CCOc1ncc(F)c(=O)[nH]1
inactive: [1] | [2] | [3] | [4] | [13] | [5]

C/C(=N/NC(=O)c1ccncc1)C(=O)O
inactive: [1] | [2] | [3] | [4] | [13] | [5]

O=C(O)Cn1c(=O)n(Cc2ccc(Br)cc2F)c(=O)c2ccc(Cl)cc21
inactive: [1] | [2] | [3] | [4] | [13] | [5]

COc1cc(/C=C/C(N)=O)cc(OC)c1OC
not listed: [6] | [10] | [11] | [12] | [15] | [20]
inactive: all other assays above

CCOc1ccc(NS(=O)(=O)c2ccc(N)cc2)nn1
inactive: [1] | [2] | [3] | [4] | [5]

c1ccc2occc2c1
inactive: [1] | [2] | [3] | [4] | [5]

CC(=O)CC/C=C(\C)CC/C=C(\C)CC/C=C(\C)CCC=C(C)C
inactive: [1] | [2] | [3] | [4] | [5]

CCC(=O)O[C@H]1[C@H](O[C@@H]2[C@@H](C)[C@H](O[C@H]3C[C@@](C)(OC)[C@@H](O)[C@H](C)O3)[C@@H](C)C(=O)O[C@H](CC)[C@@](C)(O)[C@H](O)[C@@H](C)C(=O)[C@H](C)C[C@@]2(C)O)O[C@H](C)C[C@@H]1N(C)C
inactive: [1] | [2] | [3] | [4] | [5]

CC(=O)OCC(=O)[C@@]1(O)[C@H](OC(C)=O)C[C@H]2[C@@H]3CCC4=CC(=O)C=C[C@]4(C)[C@@]3(F)[C@@H](O)C[C@@]21C
not listed: [10] | [19] | [20]
inactive: all other assays above

Nc1nnnn1-c1ccccc1
inactive: [1] | [2] | [3] | [4] | [13] | [5]

Cc1ncc(CO)c(CO)c1O
inactive: [1] | [2] | [3] | [13] | [5]

CC(C)(C)c1nnc(NS(=O)(=O)c2ccccc2)s1
inactive: [1] | [2] | [3] | [4] | [13] | [5]

COCCc1ccc(OCC2CO2)cc1 (stereo not given)
inactive: [1] | [2] | [3] | [4] | [13] | [5]

CC1c2ccccc2CN1NC(=O)c1ccc(Cl)c(S(N)(=O)=O)c1 (stereo not given)
inactive: [1] | [2] | [4]

COc1cc(S(N)(=O)=O)cc(C(=O)O)c1OC
inactive: [1] | [2] | [3] | [13] | [5]

O=C1CC[C@H](C(=O)N2CCCCC2)N1
inactive: [1] | [2] | [3] | [13] | [5]

CCNC(=O)NCCCOc1cccc(CN2CCCCC2)c1
inactive: [1] | [2] | [3] | [13] | [5]

Nc1c(NC/C=C\COc2cc(CN3CCCCC3)ccn2)c(=O)c1=O
inactive: [1] | [2] | [3] | [13] | [5]

C#CC(C)(CC)OC(=O)c1ccccc1C(=O)O (stereo not given)
inactive: [1] | [2] | [4] | [13] | [5]

CCOC(=O)[C@H](CCc1ccccc1)N[C@@H](C)C(=O)N(CC(=O)O)C1Cc2ccccc2C1
inactive: [1] | [2] | [4] | [13]

COc1cc2nc(Cl)nc(N)c2cc1OC
inactive: [1] | [2] | [4] | [13] | [5]

O=C(O)[C@H](O)[C@@H](O)[C@H](O[C@@H]1O[C@H](CO)[C@H](O)[C@H](O)[C@H]1O)[C@H](O)CO
inactive: [1] | [2] | [3] | [13] | [5]

O=C1CCCc2c(O)cccc21
inactive: [1] | [2] | [4] | [13]

CC(C)C(C)(C)C(C)(C)C(C)(C)S
inactive: [1] | [2] | [3] | [13] | [5]

Cc1cccc(C)c1NC(=O)c1cc(S(N)(=O)=O)c(Cl)cc1O
inactive: [1] | [2] | [3] | [13] | [5]

CCc1cc(S(=O)(=O)O)c2cc(C(C)C)cccc1-2
inactive: [1] | [2] | [4] | [13] | [5]

O=C(c1ccccc1)c1ccccc1
inactive: [1] | [2] | [3] | [13] | [5]

O=C(COCCOCCOCC(=O)Nc1c(I)cc(I)c(C(=O)O)c1I)Nc1c(I)cc(I)c(C(=O)O)c1I
inactive: [1] | [2] | [4] | [13] | [5]

O=C(CO)[C@@H](O)[C@H](O)[C@@H](O)CO
inactive: [1] | [2] | [3] | [13] | [5]

COC(=O)c1ccc(NC(C)=O)cc1OC
inactive: [1] | [2] | [4] | [13] | [5]

Nc1ccc([N+](=O)[O-])c(C(F)(F)F)c1
inactive: [1] | [2] | [3] | [13] | [5]
